In ChEMBL document CHEMBL3988442, “University of Dundee, Small-Polar-MMV Screening Library” (2021):
Hit rate of the full screen: of about 53,000 compounds, about 900 (1.7%) showed an effect of 50% or more. The sample holds strong results, similar compounds and a random draw of the others, so the mix is not that of the screen.

system: Mycobacterium tuberculosis; assay: Cornell - Phenotypic assay to identify agents that inhibit growth of Mycobacterium tuberculosis; format: functional; set-up: scale not given: direction of the effect not stated beside the values; settings: 10 mM as filed; unlikely as a test dose

Structure (SMILES)	Percent Effect [%]
COc1cccc(CN2CCC(CO)(Cc3ccc(Cl)cc3)CC2)c1O	91.19
Cc1nc[nH]c1CN1CCCN(c2nc3ccccc3s2)CC1	3.174
CC(C)c1noc(CN2CCN(C(=O)c3cc(Cl)ccc3F)CC2)n1	34.44
CCc1nc(CN(C)C(=O)CSC)no1	7.399
COc1ccc(NC(=O)NCC(C)N2CCc3ccccc32)cc1 (centres undefined)	13.58
CCOCCNc1nc(C2CCCC2)nc2c1cnn2C	15.61
CC(O)CCN(C)C(=O)Nc1cc(F)cc(Br)c1 (centres undefined)	23
COC1CCN(C(=O)c2c(Cl)c3ccccc3n2C)CC1	49.28
Cc1nc(CN2C(=O)CC[C@@H]3[C@H]2CCN3C2CCOC2)cs1.O=C(O)C(F)(F)F (some centres undefined)	9.813
CCSCc1cccc(NCc2cccnc2)c1	73.99
Cn1cc(CN2CCCCC2c2ccc(-c3cnn(C)c3)nc2)cn1 (centres undefined)	0.8308
O=C(O)C(F)(F)F.O=C1CC2(CCN(Cc3ccccn3)C2)CN1c1cncnc1 (centres undefined)	17.37
Cc1ccc(C(=O)N2CCSCC2)cc1NC(=O)NCCO	4.458
Cc1noc2ncc(S(=O)(=O)N3CCCC(C)(C)CC3)cc12	49.9
Cc1ccc(Br)cc1NC(=O)NCC(O)CO (centres undefined)	-28.33
c1cnn(CCNCc2csc(-c3ccsc3)n2)c1	-2.857
COc1ccc(NC(=O)Cn2nc(C)c(C)cc2=O)cc1Cl	14.09
CC(=O)N1CCN(c2cc(C)ncn2)CC(CO)C1 (centres undefined)	21.65
O=C(O)C(F)(F)F.c1cnc(N2CCC3(CC2)CN(CC2CC2)c2ccccc23)nc1	32.03
Cc1nc(-c2cc(C(=O)NC(C)(C(=O)O)C(C)C)co2)cs1 (centres undefined)	45.67
CC(=O)Nc1nccn1Cc1ccccc1Cl	15.67
COc1ccccc1C(=O)N1CCOC2(CCCN(C(C)=O)C2)C1 (centres undefined)	23.26

Structure (SMILES)	Percent Effect [%]
Cc1cc(C)n(C2CN(Cc3noc(C4CC4)n3)C2)n1	7.043
O=C(CSC1CCc2ccccc2NC1=O)NC1CC1 (centres undefined)	-0.1015
COCCN(C)C[C@@H]1CN(C(=O)c2ccc(OC)c(F)c2)C[C@@H]1CO	3.272
Cc1cnc(CN(C)Cc2cccc(OC(F)(F)F)c2)cn1	-8.651
CN1CCN(C(=O)c2cc(-c3cnc(N4CCCC4)nc3)cn2C)CC1	2.355
Cn1nccc1NCc1cc2cc(F)ccc2o1	-27.44
CC(C)c1cc(NC(=O)c2ccc(NC3CC3)nc2)[nH]n1	-6.556
COCCn1ccc2c(NC(=O)C(C)C)cccc21	18.08
CC(CNC(=O)Nc1ccc(F)cc1-n1cccc1)N1CCOCC1 (centres undefined)	31.56
CCCc1nnnn1CC(=O)NCc1cccc(C)c1	14.77
COc1cccc(CNC(=O)c2ccccc2-n2cnc(CN)c2)c1	-31.51
Cn1ccnc1-c1ccc(NCC2COc3ccccc3O2)nn1 (centres undefined)	75.27
O=C(NCc1ccccc1)[C@H]1C[C@@H]2CN(C(=O)NC3CCCC3)C[C@H]1O2	-33.72
Cc1cc(C)nc(N2CCC(C(=O)O)(n3ccc(C(C)(C)C)n3)CC2)n1	67
O=C1COC2(CCN(Cc3ccco3)CC2)CN1Cc1cccnc1	24.6
Cn1nc(Br)c2c(NCCCS(N)(=O)=O)ncnc21	24.15
O=C(CNC1(c2ccc(Cl)cc2)CCOCC1)NC1CCCC1	28.07
Cc1cccc(C(=O)N2C[C@H](NS(C)(=O)=O)[C@@H]3OCCC[C@@H]32)n1	2.201
Cc1cc(CC(C)Nc2nc(-c3cccnc3)nc3c2CNC3)[nH]n1 (centres undefined)	-19.02
Cc1cc(-c2cnc(NC3CCCC3)nc2-c2ccco2)on1	78.21
O=C(NCCOc1ccccc1)NCC(O)c1cccs1 (centres undefined)	1.907
Cc1nc(C)n(CC2CCCN(c3ncnc4ccsc34)C2)n1 (centres undefined)	51.96

Structure (SMILES)	Percent Effect [%]
Cc1ccc(CN2CC[C@H]3C[C@@H](c4nc(C5CC5)cs4)O[C@@H]3C2)o1	40.45
CCc1ccc(-c2cn3c(C(=O)NCC(C)C(=O)NC)csc3n2)cc1 (centres undefined)	9.06
CC(C)CCN1N=C(C(=O)N2CCCCCC2)S(=O)(=O)c2ccccc21	8.314
COC(=O)CCCN(C)C(c1cccnc1)c1ccc(F)cc1F (centres undefined)	105.8
CC(C)N(C(=O)Cn1c(-c2ccco2)cc2cccnc21)C(C)C.Cl	99.58
O=C(Cn1ccc2c(Cl)cccc21)Nc1nc[nH]n1	5.076
Cn1cc(CNC2CCCOc3c(Cl)cccc32)cn1 (centres undefined)	11.42
Cc1nc(C)n(CC2CN(Cc3cc(C#N)ccc3F)CCO2)n1 (centres undefined)	13.34
COc1cccc(N2CCC(CNC(=O)NCc3ccco3)C2)c1 (centres undefined)	-31.24
CCOCC(=O)N1CCCn2c(CN3CCOCC3)nnc2C1	18.04
COCc1nc2c(o1)CN(C(=O)NCc1ccccc1)C2	-49.74
CCN1CCCN(S(=O)(=O)c2cnc3onc(C)c3c2)CC1	44.95
O=C(O)C1CCCN1c1nc(-c2ccc(Cl)c(Cl)c2)cc(C(F)(F)F)n1 (centres undefined)	67.65
Cc1cc(CNCc2c(C)n(CC(C)C)c3ccccc23)[nH]n1	57.75
COCCNC(=O)[C@H]1C[C@@H]2CCN(c3ccncn3)C[C@H]2O1.O=C(O)C(F)(F)F	26.18
O=C(CCn1c(=O)oc2ccccc21)NCC(O)c1ccccc1 (centres undefined)	-6.039
Cl.Fc1ccc(F)c(CN2CCC(c3cc4ncccc4cn3)CC2)c1	106.2
COc1c(Br)c(C(=O)NC2CC2)nn1C	20.51
c1cc(N2CCCCC2)ccc1-c1noc(CN2CCOCC2)n1	5.485
c1cnnc(N2CCCC2CNCc2nc3ccccc3o2)c1 (centres undefined)	108.2
